Rab9 promoter act = qHTS Assay for Rab9 Promoter Activators; Huh7 Rab9 promoter-luciferase reporter, luminescence, 24 h; Potency, µM (series often up to 9.22 µM), inactives show at the highest dose activation, negative = inhibition, usual class: activators; actives 2.8% (n = 320,000); note: % of control where 0% means no effect; nearly all actives have a fitted effect of over 60% in size
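Promoter activation is measured as luciferase luminescence in Huh7 cells stably transfected with a Rab9 promoter–luciferase construct, following 24 h compound exposure at 37 °C and 10 min reagent incubation at ambient temperature.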
Luc counter = Counterscreen for Luciferase (Kinase-Glo TM) Inhibition; Luciferin 4-monooxygenase (Photuris pensylvanica), Q27757; Kinase-Glo luciferase, ATP luminescence, 8 min; actives 0.28% (n = 200,000); AID 1379, 2008; Potency, µM (doses to about 38.3 µM), without a hit: at the top dose activity change, negative = inhibition, most hits filed as inhibitors; note: % is set by controls: 0 for no effect and ±100 for the full control effect; nearly all actives have a fitted effect of over 60% in size
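Luminescence was the read-out, taken after 8-minute incubation at ambient temperature. Luciferase turned over luciferin with 10 uM ATP in imidazole pH 7.2 buffer containing KCl, MgCl2, Tween 20 and BSA.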
FLuc counter = qHTS profiling assay for firefly luciferase inhibitor/activator using purifed enzyme and Km concentrations of substrates (counterscreen for miR-21 project) | Luciferin 4-monooxygenase (Photinus pyralis), P08659 | AID 588342, 2011 | Potency, µM (top dose mostly 57.5 µM), for inactives: at the top dose activity change, negative = inhibition, hits mostly inhibitors | purified FLuc, Km substrates, luminescence inhibition | actives 6.9% (n = 360,000);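 note: plate controls were vehicle for no effect and reference inhibitor for full effect; nearly all actives have a fitted effect of over 55% in size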
Target sequence (P08659 whole entry, looked up): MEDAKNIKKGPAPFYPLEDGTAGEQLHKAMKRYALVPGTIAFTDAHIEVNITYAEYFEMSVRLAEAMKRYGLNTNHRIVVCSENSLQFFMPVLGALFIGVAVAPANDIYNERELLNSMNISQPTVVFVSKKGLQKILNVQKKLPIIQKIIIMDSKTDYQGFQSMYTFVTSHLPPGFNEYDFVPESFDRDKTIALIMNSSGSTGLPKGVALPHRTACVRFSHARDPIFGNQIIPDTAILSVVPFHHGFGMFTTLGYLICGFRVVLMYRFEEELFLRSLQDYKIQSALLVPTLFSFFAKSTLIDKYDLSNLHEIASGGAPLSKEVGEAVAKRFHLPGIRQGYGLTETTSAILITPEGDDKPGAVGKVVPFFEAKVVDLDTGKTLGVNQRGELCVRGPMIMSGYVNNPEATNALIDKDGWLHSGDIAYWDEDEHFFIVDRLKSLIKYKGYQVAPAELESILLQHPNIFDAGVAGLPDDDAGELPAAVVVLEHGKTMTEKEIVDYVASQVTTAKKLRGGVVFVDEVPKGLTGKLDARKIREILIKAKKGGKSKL
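Purified P. pyralis luciferase, 10 nM final, with Km-level 10 uM D-luciferin and 10 uM ATP in 50 mM Tris acetate pH 7.5, 10 mM Mg acetate, 0.01% Tween-20, 0.05% BSA; 6-point qHTS titration about 60 µM downward; luminescence read.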
SMN2 splice up = qHTS Assay for Enhancers of SMN2 Splice Variant Expression; HEK293 SMN2-luciferase splicing reporter, luminescence, 30-36 h; Potency, µM (top dose mostly 46.1 µM), for inactives: at the top dose activity change, positive = activation, actives largely listed as activators; actives 2.8% (n = 210,000); note: % of control where 0% means no effect; nearly all actives have a fitted effect of over 55% in size
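qHTS luciferase splicing reporter: luminescence rises when SMN2 exon 7 is included in transfected HEK293 cells. Compound exposure lasted 30-36 h at 37C, with 4.5 mM final sodium butyrate as control, followed by a ONE-Glo read.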
NPC1 promoter act = qHTS Assay for NPC1 Promoter Activators; actives 2.4% (n = 320,000); AID 485313, 2010; Potency, µM (highest dose often 9.22 µM), without a hit: at the highest dose activation, hits mostly activators; Huh7 NPC1 promoter luciferase reporter, 24 h; note: % of control where 0% means no effect; nearly all actives have a fitted effect of over 60% in size
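Stably transfected Huh7 (NPC1 promoter→luciferase), 1500 cells/well in Opti-MEM + 10% FBS, 2 h settle, then compound 24 h at 37 °C. Luminescence after 10 min with Amplite reagent.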
ELG1 genotoxic = qHTS screen for small molecules that induce genotoxicity in human embryonic kidney (HEK293T) cells expressing luciferase-tagged ELG1. HEK293T ELG1-luciferase reporter, luminescence, 16 h. Potency, µM (series often up to 46 µM), for inactives: at the top dose activity change, positive = activation, hits mostly activators. actives 1.3% (n = 330,000). AID 504466, 2011; note: % of control where 0% means no effect; nearly all actives have a fitted effect of over 60% in size
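Genotoxicity was scored as increased ELG1-luciferase reporter signal, measured by ONE-Glo luminescence (30 min, room temperature). Compound or vehicle exposure of the HEK293T reporter cells lasted 16 hr at 37°C.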
The depositor's hits bear a star; ! = not confirmed by another sample; [ ] = remark or other dose. Shown are actives, neighbours in structure and some others; about 7.5% of the full set was active somewhere. Calls come from the whole dose curve; as a rule, active = well fitted curve in the direction sought with a large enough effect; inconclusive = small, poorly fitted or top-dose-only effect, or another doubt; inactive = no such curve, though single readings can be large; an effect the other way counts as inactive or inconclusive. Potency is the fitted concentration of half-maximal effect.

CCOc1ccc(CNC(=O)CCc2c(C)nn(-c3ccc(N4CCOCC4)nn3)c2C)cc1 was read as FLuc counter 2%.
For CC(=O)C[C@@H](O)CC(=O)[C@@H]1OC(=O)[C@H](C)CCCCc2ccccc21 the results were ELG1 genotoxic 1%.
`COc1ccc(C2CC(=O)Nc3c2c(=O)[nH]c2nc4ccccc4n32)cc1` (stereo not drawn) gave FLuc counter -13% and SMN2 splice up -5%.
Cc1cc(NC(=O)c2ccc(N3CCCC3)c([N+](=O)[O-])c2)no1 was read as Rab9 promoter act 12%, Luc counter 3%, FLuc counter -8%, SMN2 splice up 10%, NPC1 promoter act 7% and ELG1 genotoxic 7%.
O=C(O)c1cncc(C(=O)O)c1 was read as Luc counter 2%[7.66 µM] and SMN2 splice up -8%[9.22 µM].
Screening O=C(CN1CCN(C(=O)c2ccc(-c3nc4ccccc4s3)o2)CC1)Nc1ccccc1Cl returned Rab9 promoter act 14%, FLuc counter inconclusive, NPC1 promoter act 17% and ELG1 genotoxic -7%.
Screening Cc1ccc(NC(=O)CN2C(=O)C3C4C=CC(C4)C3C2=O)cc1 (stereo not drawn) returned Rab9 promoter act 3%, Luc counter -4%, FLuc counter 4%, SMN2 splice up 14%, NPC1 promoter act -3% and ELG1 genotoxic 5%.
For C(=C\c1ccco1)/c1ccc2ccccc2n1 the results were Rab9 promoter act 4µM*, FLuc counter 1.2µM*, NPC1 promoter act inconclusive and ELG1 genotoxic inconclusive.
Screening Cc1nc(N)nc(N/N=C/c2c(F)cccc2Cl)n1 returned Rab9 promoter act -2%, FLuc counter inconclusive, NPC1 promoter act 7% and ELG1 genotoxic 8%.
Screening COC(=O)c1ccc(NC(=O)c2ccccc2NS(C)(=O)=O)cc1 returned Rab9 promoter act 1%, Luc counter -2%, FLuc counter 12µM*, SMN2 splice up 6%, NPC1 promoter act 0% and ELG1 genotoxic -4%.
Screening CCOc1ccc(NC(=O)c2cc3ccccc3cc2O)cc1 returned Rab9 promoter act 2.8µM*, FLuc counter 0.76µM*, NPC1 promoter act inconclusive and ELG1 genotoxic inconclusive.
`CCCOc1cccc(C(=O)NCCNC(=O)c2ccc(C)nc2)c1` gave Rab9 promoter act -1%, FLuc counter -2%, NPC1 promoter act -2% and ELG1 genotoxic -1%.
Screening COc1ccc(C(=O)Nc2nnc(SCc3cc(=O)c4cccc(F)c4[nH]3)s2)cc1 returned FLuc counter 21µM*.
Screening COc1ccc(NC(=O)CC2C(=O)N(C)C(=S)N2Cc2ccc3c(c2)OCO3)cc1 (stereo not drawn) returned Rab9 promoter act -3%, Luc counter -2%, FLuc counter -2%, SMN2 splice up -3%, NPC1 promoter act 1% and ELG1 genotoxic -2%.
`Cn1c(CNc2ccc(Br)cc2)nc2ccccc21` gave Rab9 promoter act 2.8µM*, FLuc counter 2.7µM*, NPC1 promoter act 1.6µM* and ELG1 genotoxic inconclusive.
Screening COc1ccsc1C(=O)NCCN1CCOCC1 returned Rab9 promoter act 2%, FLuc counter 6%, NPC1 promoter act 1% and ELG1 genotoxic -4%.
`COC(=O)c1ccc(CSc2nc3ccccc3s2)o1` gave Rab9 promoter act inconclusive, Luc counter 1%, FLuc counter 17µM*, SMN2 splice up inconclusive, NPC1 promoter act inconclusive and ELG1 genotoxic 16µM*.
Screening CC(C)(C)c1ccc(C(=O)Nc2onc3c2CCCC3)cc1 returned FLuc counter 0.34µM* and SMN2 splice up 11µM*.
CN(C)c1ccc(N=Nc2cccc3ccoc23)cc1 was read as Rab9 promoter act inconclusive, Luc counter -13%[7.66 µM], FLuc counter 1.2µM*, SMN2 splice up 3.5µM*, NPC1 promoter act inconclusive and ELG1 genotoxic 6.5µM*.
COc1ccc(-c2nnc(N(C)C(=O)c3ccco3)s2)cc1OC was read as Rab9 promoter act 26%, FLuc counter -11%, NPC1 promoter act 15% and ELG1 genotoxic 10%.
For COc1ccc(NC(=O)c2ccccc2NC(=O)CSc2ccc(C)cc2)cc1 the results were Rab9 promoter act inconclusive, Luc counter -1%, FLuc counter 0%, SMN2 splice up -15%, NPC1 promoter act 20% and ELG1 genotoxic inconclusive.
Cc1cnc(NC(=O)COc2ccc3c(c2)CCC3)s1 was read as Rab9 promoter act inconclusive, FLuc counter 1.2µM*, NPC1 promoter act 0.56µM* and ELG1 genotoxic 0.65µM*.
For COc1cccc(NC(=O)c2ccc3c(c2)CCN3S(C)(=O)=O)c1 the results were Rab9 promoter act inconclusive, FLuc counter 17µM*, SMN2 splice up 30%, NPC1 promoter act 27% and ELG1 genotoxic 5%.
Screening O=C(c1ccco1)N1N=C(c2ccccc2)CC1c1ccc2nccnc2c1 (stereo not drawn) returned Rab9 promoter act -1%, FLuc counter 17µM*, NPC1 promoter act -3% and ELG1 genotoxic 3%.
`CC(C)(CC(=O)OCC(=O)Nc1ccc(F)c(Cl)c1)CC1=NS(=O)(=O)c2ccccc2N1` gave FLuc counter -14%.
Cc1ccc(C(=O)c2sc3nc4c(cc3c2N)CCC4)cc1 was read as Rab9 promoter act 2.2µM*, Luc counter 2%, FLuc counter inconclusive, SMN2 splice up 7.9µM*, NPC1 promoter act 1.8µM* and ELG1 genotoxic inconclusive.
Screening C(=N\Nc1nc(-c2ccccc2)cs1)/c1ccco1 returned Rab9 promoter act 3.2µM*, Luc counter 2%, FLuc counter 2.7µM*, SMN2 splice up 14µM*, NPC1 promoter act 2.8µM* and ELG1 genotoxic inconclusive.
Screening Clc1ccccc1CSc1nnc(-c2ccncc2)o1 returned Rab9 promoter act inconclusive, Luc counter -7%, FLuc counter 17µM*, SMN2 splice up 10µM*, NPC1 promoter act inconclusive and ELG1 genotoxic 9%.
